# Changes are numbered by the printed parent chain.
# Key:
# Test in all cases: PBM; 200 nM protein, PBS
# Settings in all cases: dsDNA, one strand shown
# PAX4 [1] = target: T1, PAX4 (Homo sapiens, UniProt O43316 9-242, R200K)
# T1 sequence: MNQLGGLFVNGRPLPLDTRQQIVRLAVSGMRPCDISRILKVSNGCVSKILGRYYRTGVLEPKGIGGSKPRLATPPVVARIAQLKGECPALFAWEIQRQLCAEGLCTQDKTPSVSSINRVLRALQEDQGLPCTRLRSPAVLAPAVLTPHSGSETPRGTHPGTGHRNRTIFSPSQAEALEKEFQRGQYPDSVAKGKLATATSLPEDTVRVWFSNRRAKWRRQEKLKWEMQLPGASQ
# PAX4 [2] = target: T2, PAX4 (Homo sapiens, UniProt O43316 9-242)
# T2 sequence: T1 sequence with K192R
# HOXB6 [3] = target: HOXB6 (Homo sapiens, UniProt P17509 132-218, K202E)
# MSX2 [4] = target: MSX2 (Homo sapiens, UniProt P35548 130-214, R199I)
# PAX4 [5] = target: T3, PAX4 (Homo sapiens, UniProt O43316 9-242, R200Q)
# T3 sequence: T1 sequence with K192Q
# PAX4 [6] = target: T4, PAX4 (Homo sapiens, UniProt O43316 9-242, F177V)
# T4 sequence: T1 sequence with F169V, K192R
# MSX2 [7] = target: MSX2 (Homo sapiens, UniProt P35548 130-214)
# PAX4 [8] = target: T5, PAX4 (Homo sapiens, UniProt O43316 9-242, F177Y)
# T5 sequence: T1 sequence with F169Y, K192R
# MSX2 [9] = target: MSX2 (Homo sapiens, UniProt P35548 130-214, F161Y)
# PAX4 [10] = target: T6, PAX4 (Homo sapiens, UniProt O43316 9-242, R227W)
# T6 sequence: T1 sequence with K192R, R219W
# HOXB6 [11] = target: HOXB6 (Homo sapiens, UniProt P17509 132-218)
# ALX4 [12] = target: ALX4 (Homo sapiens, UniProt Q9H161 200-286)
# ALX4 [13] = target: ALX4 (Homo sapiens, UniProt Q9H161 200-286, Q225E)
# ALX1 [14] = target: ALX1 (Homo sapiens, UniProt Q15699 118-204, L144V)
# ALX3 [15] = target: ALX3 (Homo sapiens, UniProt O95076 139-225, N203Q)
# ALX1 [16] = target: ALX1 (Homo sapiens, UniProt Q15699 118-204, L144R)
# ALX3 [17] = target: ALX3 (Homo sapiens, UniProt O95076 139-225)
# PROP1 [18] = target: PROP1 (Homo sapiens, UniProt O75360 56-141)
# HESX1 = HESX1 (Homo sapiens, UniProt Q9UBX0 95-180, R109Q)
# PROP1 [19] = target: PROP1 (Homo sapiens, UniProt O75360 56-141, R99H)
# ALX3 [20] = target: ALX3 (Homo sapiens, UniProt O95076 139-225, L168Q)
# ALX3 [21] = target: ALX3 (Homo sapiens, UniProt O95076 139-225, L168V)
# PROP1 [22] = target: PROP1 (Homo sapiens, UniProt O75360 56-141, F88S)
# ALX3 [23] = target: ALX3 (Homo sapiens, UniProt O95076 139-225, N203S)
# PRRX1 [24] = target: PRRX1 (Homo sapiens, UniProt P54821 80-166, F113S)
# PRRX1 [25] = target: PRRX1 (Homo sapiens, UniProt P54821 80-166)
# ALX1 [26] = target: ALX1 (Homo sapiens, UniProt Q15699 118-204)
# HOXA2 [27] = target: HOXA2 (Homo sapiens, UniProt O43364 129-215, R185T)
# HOXA2 [28] = target: HOXA2 (Homo sapiens, UniProt O43364 129-215, R185K)
# HOXA2 [29] = target: HOXA2 (Homo sapiens, UniProt O43364 129-215, Y150S)
# HOXA2 [30] = target: HOXA2 (Homo sapiens, UniProt O43364 129-215)
# HOXB9 [31] = target: HOXB9 (Homo sapiens, UniProt P17482 171-250)
# HOXB9 [32] = target: HOXB9 (Homo sapiens, UniProt P17482 171-250, R186Q)
# HOXB9 (Homo sapiens, UniProt P17482 171-250, R186Q), sequence (P17482 171-250 R186Q): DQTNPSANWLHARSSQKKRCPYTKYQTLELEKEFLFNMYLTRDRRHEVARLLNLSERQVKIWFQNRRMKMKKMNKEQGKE
# MSX2 (Homo sapiens, UniProt P35548 130-214), sequence (P35548 130-214): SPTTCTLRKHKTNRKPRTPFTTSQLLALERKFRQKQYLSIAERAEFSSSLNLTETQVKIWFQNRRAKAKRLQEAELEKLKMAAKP
# MSX2 (Homo sapiens, UniProt P35548 130-214, R199I), sequence (P35548 130-214 R199I): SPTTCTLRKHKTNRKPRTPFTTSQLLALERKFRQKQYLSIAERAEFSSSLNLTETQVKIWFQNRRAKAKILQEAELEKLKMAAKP
# MSX2 (Homo sapiens, UniProt P35548 130-214, F161Y), sequence (P35548 130-214 F161Y): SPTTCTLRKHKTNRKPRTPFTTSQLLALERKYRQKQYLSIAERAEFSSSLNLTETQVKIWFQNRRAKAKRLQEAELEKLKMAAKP
# ALX1 (Homo sapiens, UniProt Q15699 118-204, L144V), sequence (Q15699 118-204 L144V): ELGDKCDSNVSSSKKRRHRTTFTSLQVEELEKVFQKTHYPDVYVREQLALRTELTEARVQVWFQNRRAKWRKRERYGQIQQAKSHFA
# ALX3 (Homo sapiens, UniProt O95076 139-225, N203Q), sequence (O95076 139-225 N203Q): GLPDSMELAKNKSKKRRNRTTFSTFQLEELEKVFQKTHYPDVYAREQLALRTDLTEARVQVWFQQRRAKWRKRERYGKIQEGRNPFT
# ALX3 (Homo sapiens, UniProt O95076 139-225, N203S), sequence (O95076 139-225 N203S): as the sequence (O95076 139-225 N203Q) above, with Q65S counted along it
# ALX4 (Homo sapiens, UniProt Q9H161 200-286, Q225E), sequence (Q9H161 200-286 Q225E): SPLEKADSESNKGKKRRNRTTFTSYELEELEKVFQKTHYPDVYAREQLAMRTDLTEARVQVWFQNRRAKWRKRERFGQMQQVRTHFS
# ALX3 (Homo sapiens, UniProt O95076 139-225, L168Q), sequence (O95076 139-225 L168Q): as the sequence (O95076 139-225 N203Q) above, with L30Q, Q65N counted along it
# ALX3 (Homo sapiens, UniProt O95076 139-225, L168V), sequence (O95076 139-225 L168V): as the sequence (O95076 139-225 N203Q) above, with L30V, Q65N counted along it
# ALX3 (Homo sapiens, UniProt O95076 139-225), sequence (O95076 139-225): as the sequence (O95076 139-225 N203Q) above, with Q65N counted along it
# ALX4 (Homo sapiens, UniProt Q9H161 200-286), sequence (Q9H161 200-286): as the sequence (Q9H161 200-286 Q225E) above, with E26Q counted along it
# ALX1 (Homo sapiens, UniProt Q15699 118-204, L144R), sequence (Q15699 118-204 L144R): as the sequence (Q15699 118-204 L144V) above, with V27R counted along it
# PROP1 (Homo sapiens, UniProt O75360 56-141, R99H), sequence (O75360 56-141 R99H): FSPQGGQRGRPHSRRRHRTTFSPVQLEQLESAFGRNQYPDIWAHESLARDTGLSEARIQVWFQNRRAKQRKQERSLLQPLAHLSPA
# PROP1 (Homo sapiens, UniProt O75360 56-141), sequence (O75360 56-141): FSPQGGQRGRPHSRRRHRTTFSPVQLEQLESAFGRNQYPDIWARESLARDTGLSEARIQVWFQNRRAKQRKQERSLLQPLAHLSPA
# ALX1 (Homo sapiens, UniProt Q15699 118-204), sequence (Q15699 118-204): as the sequence (Q15699 118-204 L144V) above, with V27L counted along it
# PRRX1 (Homo sapiens, UniProt P54821 80-166), sequence (P54821 80-166): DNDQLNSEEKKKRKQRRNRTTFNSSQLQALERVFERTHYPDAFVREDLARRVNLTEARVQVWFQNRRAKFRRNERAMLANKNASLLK
# HOXB6 (Homo sapiens, UniProt P17509 132-218), sequence (P17509 132-218): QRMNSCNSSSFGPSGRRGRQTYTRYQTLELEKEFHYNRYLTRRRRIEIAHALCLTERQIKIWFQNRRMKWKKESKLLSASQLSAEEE
# HOXB9 (Homo sapiens, UniProt P17482 171-250), sequence (P17482 171-250): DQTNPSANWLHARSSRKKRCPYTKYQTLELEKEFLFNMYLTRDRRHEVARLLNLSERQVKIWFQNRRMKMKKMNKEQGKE
# PRRX1 (Homo sapiens, UniProt P54821 80-166, F113S), sequence (P54821 80-166 F113S): as the sequence (P54821 80-166) above, with F34S counted along it
# HOXA2 (Homo sapiens, UniProt O43364 129-215, R185K), sequence (O43364 129-215 R185K): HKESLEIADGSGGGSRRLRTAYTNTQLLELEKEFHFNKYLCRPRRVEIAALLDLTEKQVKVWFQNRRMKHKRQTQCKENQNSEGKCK
# HOXA2 (Homo sapiens, UniProt O43364 129-215, R185T), sequence (O43364 129-215 R185T): as the sequence (O43364 129-215 R185K) above, with K57T counted along it
# HESX1, sequence (Q9UBX0 95-180 R109Q): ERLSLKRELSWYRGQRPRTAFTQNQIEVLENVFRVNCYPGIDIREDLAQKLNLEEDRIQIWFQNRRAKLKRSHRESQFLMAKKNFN
# HOXA2 (Homo sapiens, UniProt O43364 129-215), sequence (O43364 129-215): as the sequence (O43364 129-215 R185K) above, with K57R counted along it
# PROP1 (Homo sapiens, UniProt O75360 56-141, F88S), sequence (O75360 56-141 F88S): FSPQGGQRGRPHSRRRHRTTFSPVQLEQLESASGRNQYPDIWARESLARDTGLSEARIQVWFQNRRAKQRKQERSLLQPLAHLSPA
# HOXB6 (Homo sapiens, UniProt P17509 132-218, K202E), sequence (P17509 132-218 K202E): as the sequence (P17509 132-218) above, with K71E counted along it
# HOXA2 (Homo sapiens, UniProt O43364 129-215, Y150S), sequence (O43364 129-215 Y150S): as the sequence (O43364 129-215 R185K) above, with Y22S, K57R counted along it
sequence,measurement,setting,value
CAGCCCGC,binding signal,PAX4 [1],"9.17 upbm affinity estimate (log intensity, higher = more binding, comparable within an allelic series)"
same,binding signal,PAX4 [2],"9.23 upbm affinity estimate (log intensity, higher = more binding, comparable within an allelic series)"
same,binding signal,HOXB6 [3],"9 upbm affinity estimate (log intensity, higher = more binding, comparable within an allelic series)"
same,binding signal,MSX2 [4],"9.36 upbm affinity estimate (log intensity, higher = more binding, comparable within an allelic series)"
same,binding signal,PAX4 [5],"9.12 upbm affinity estimate (log intensity, higher = more binding, comparable within an allelic series)"
same,binding signal,PAX4 [6],"9.04 upbm affinity estimate (log intensity, higher = more binding, comparable within an allelic series)"
same,binding signal,MSX2 [7],"9.33 upbm affinity estimate (log intensity, higher = more binding, comparable within an allelic series)"
same,binding signal,PAX4 [8],"8.99 upbm affinity estimate (log intensity, higher = more binding, comparable within an allelic series)"
same,binding signal,MSX2 [9],"9.37 upbm affinity estimate (log intensity, higher = more binding, comparable within an allelic series)"
same,binding signal,PAX4 [10],"9.09 upbm affinity estimate (log intensity, higher = more binding, comparable within an allelic series)"
same,binding signal,HOXB6 [11],"8.96 upbm affinity estimate (log intensity, higher = more binding, comparable within an allelic series)"
ATAGAGAT,binding signal,PAX4 [1],"10.5 upbm affinity estimate (log intensity, higher = more binding, comparable within an allelic series)"
same,binding signal,PAX4 [2],"10.6 upbm affinity estimate (log intensity, higher = more binding, comparable within an allelic series)"
AATTAAAG,binding signal,ALX4 [12],"13.6 upbm affinity estimate (log intensity, higher = more binding, comparable within an allelic series)"
same,binding signal,ALX4 [13],"12.8 upbm affinity estimate (log intensity, higher = more binding, comparable within an allelic series)"
same,binding signal,ALX1 [14],"11.4 upbm affinity estimate (log intensity, higher = more binding, comparable within an allelic series)"
same,binding signal,ALX3 [15],"8.35 upbm affinity estimate (log intensity, higher = more binding, comparable within an allelic series)"
same,binding signal,ALX1 [16],"11 upbm affinity estimate (log intensity, higher = more binding, comparable within an allelic series)"
same,binding signal,ALX3 [17],"12.3 upbm affinity estimate (log intensity, higher = more binding, comparable within an allelic series)"
same,binding signal,PROP1 [18],"11.2 upbm affinity estimate (log intensity, higher = more binding, comparable within an allelic series)"
same,binding signal,HESX1,"8.69 upbm affinity estimate (log intensity, higher = more binding, comparable within an allelic series)"
same,binding signal,PROP1 [19],"10.9 upbm affinity estimate (log intensity, higher = more binding, comparable within an allelic series)"
same,binding signal,ALX3 [20],"10.3 upbm affinity estimate (log intensity, higher = more binding, comparable within an allelic series)"
same,binding signal,ALX3 [21],"9.9 upbm affinity estimate (log intensity, higher = more binding, comparable within an allelic series)"
same,binding signal,PROP1 [22],"7.55 upbm affinity estimate (log intensity, higher = more binding, comparable within an allelic series)"
same,binding signal,ALX3 [23],"8.43 upbm affinity estimate (log intensity, higher = more binding, comparable within an allelic series)"
CAGCCGGC,binding signal,PAX4 [1],"9.11 upbm affinity estimate (log intensity, higher = more binding, comparable within an allelic series)"
same,binding signal,PRRX1 [24],"9.15 upbm affinity estimate (log intensity, higher = more binding, comparable within an allelic series)"
same,binding signal,PAX4 [2],"9.27 upbm affinity estimate (log intensity, higher = more binding, comparable within an allelic series)"
same,binding signal,MSX2 [4],"9.43 upbm affinity estimate (log intensity, higher = more binding, comparable within an allelic series)"
same,binding signal,PAX4 [5],"9.19 upbm affinity estimate (log intensity, higher = more binding, comparable within an allelic series)"
same,binding signal,PAX4 [6],"9.05 upbm affinity estimate (log intensity, higher = more binding, comparable within an allelic series)"
same,binding signal,MSX2 [7],"9.21 upbm affinity estimate (log intensity, higher = more binding, comparable within an allelic series)"
same,binding signal,PAX4 [8],"9.05 upbm affinity estimate (log intensity, higher = more binding, comparable within an allelic series)"
same,binding signal,MSX2 [9],"9.41 upbm affinity estimate (log intensity, higher = more binding, comparable within an allelic series)"
same,binding signal,PAX4 [10],"9.13 upbm affinity estimate (log intensity, higher = more binding, comparable within an allelic series)"
same,binding signal,PRRX1 [25],"8.9 upbm affinity estimate (log intensity, higher = more binding, comparable within an allelic series)"
AAATTAGT,binding signal,ALX4 [12],"13.5 upbm affinity estimate (log intensity, higher = more binding, comparable within an allelic series)"
same,binding signal,ALX4 [13],"12.5 upbm affinity estimate (log intensity, higher = more binding, comparable within an allelic series)"
same,binding signal,ALX1 [14],"11.4 upbm affinity estimate (log intensity, higher = more binding, comparable within an allelic series)"
same,binding signal,PAX4 [5],"12 upbm affinity estimate (log intensity, higher = more binding, comparable within an allelic series)"
same,binding signal,ALX1 [16],"10.9 upbm affinity estimate (log intensity, higher = more binding, comparable within an allelic series)"
same,binding signal,PAX4 [10],"10.9 upbm affinity estimate (log intensity, higher = more binding, comparable within an allelic series)"
same,binding signal,ALX1 [26],"12.1 upbm affinity estimate (log intensity, higher = more binding, comparable within an allelic series)"
AGGGGGCC,binding signal,PAX4 [1],"8.96 upbm affinity estimate (log intensity, higher = more binding, comparable within an allelic series)"
same,binding signal,PAX4 [2],"9.02 upbm affinity estimate (log intensity, higher = more binding, comparable within an allelic series)"
same,binding signal,HOXA2 [27],"7.23 upbm affinity estimate (log intensity, higher = more binding, comparable within an allelic series)"
same,binding signal,MSX2 [4],"9.51 upbm affinity estimate (log intensity, higher = more binding, comparable within an allelic series)"
same,binding signal,PAX4 [5],"9.05 upbm affinity estimate (log intensity, higher = more binding, comparable within an allelic series)"
same,binding signal,HOXA2 [28],"10.2 upbm affinity estimate (log intensity, higher = more binding, comparable within an allelic series)"
same,binding signal,PAX4 [6],"9.04 upbm affinity estimate (log intensity, higher = more binding, comparable within an allelic series)"
same,binding signal,MSX2 [7],"9.64 upbm affinity estimate (log intensity, higher = more binding, comparable within an allelic series)"
same,binding signal,PAX4 [8],"9.04 upbm affinity estimate (log intensity, higher = more binding, comparable within an allelic series)"
same,binding signal,MSX2 [9],"9.59 upbm affinity estimate (log intensity, higher = more binding, comparable within an allelic series)"
same,binding signal,PAX4 [10],"9.1 upbm affinity estimate (log intensity, higher = more binding, comparable within an allelic series)"
same,binding signal,HOXA2 [29],"10.2 upbm affinity estimate (log intensity, higher = more binding, comparable within an allelic series)"
same,binding signal,HOXA2 [30],"7.17 upbm affinity estimate (log intensity, higher = more binding, comparable within an allelic series)"
ATTTAAAA,binding signal,PAX4 [1],"10.7 upbm affinity estimate (log intensity, higher = more binding, comparable within an allelic series)"
same,binding signal,PAX4 [2],"11 upbm affinity estimate (log intensity, higher = more binding, comparable within an allelic series)"
same,binding signal,PAX4 [5],"10.8 upbm affinity estimate (log intensity, higher = more binding, comparable within an allelic series)"
same,binding signal,PAX4 [6],"10.3 upbm affinity estimate (log intensity, higher = more binding, comparable within an allelic series)"
CCCTAATA,binding signal,PAX4 [1],"11.3 upbm affinity estimate (log intensity, higher = more binding, comparable within an allelic series)"
same,binding signal,PAX4 [2],"11.6 upbm affinity estimate (log intensity, higher = more binding, comparable within an allelic series)"
same,binding signal,HOXB9 [31],"10.3 upbm affinity estimate (log intensity, higher = more binding, comparable within an allelic series)"
same,binding signal,ALX3 [15],"8.25 upbm affinity estimate (log intensity, higher = more binding, comparable within an allelic series)"
same,binding signal,PAX4 [5],"11.2 upbm affinity estimate (log intensity, higher = more binding, comparable within an allelic series)"
same,binding signal,PAX4 [6],"10.2 upbm affinity estimate (log intensity, higher = more binding, comparable within an allelic series)"
same,binding signal,ALX3 [17],"10.9 upbm affinity estimate (log intensity, higher = more binding, comparable within an allelic series)"
same,binding signal,PAX4 [8],"10.5 upbm affinity estimate (log intensity, higher = more binding, comparable within an allelic series)"
same,binding signal,ALX3 [20],"8.97 upbm affinity estimate (log intensity, higher = more binding, comparable within an allelic series)"
same,binding signal,HOXB9 [32],"10.2 upbm affinity estimate (log intensity, higher = more binding, comparable within an allelic series)"
same,binding signal,ALX3 [21],"8.89 upbm affinity estimate (log intensity, higher = more binding, comparable within an allelic series)"
same,binding signal,PAX4 [10],"10.6 upbm affinity estimate (log intensity, higher = more binding, comparable within an allelic series)"
same,binding signal,ALX3 [23],"8.32 upbm affinity estimate (log intensity, higher = more binding, comparable within an allelic series)"

# Reference: PMC11006913
